# Measurements reported in PubChem BioAssay (NCATS).
# Records with an inconclusive call do not appear. A call without a number means that no potency is given here. Activity calls are given as the source filed them. Calls come from the whole dose curve; as a rule, active = well fitted curve in the direction sought with a large enough effect; inconclusive = small, poorly fitted or top-dose-only effect, or another doubt; inactive = no such curve, though single readings can be large; an effect the other way counts as inactive or inconclusive.
# Tests used:
# [1] = qHTS of pediatric cancer cell lines to identify multiple opportunities for drug repurposing: Primary screen for OHS-50 cells (AID 1347103); note: nearly all actives have a fitted effect of over 40% in size; note: potency is the fitted concentration of half-maximal effect
# In short: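 Cells (500-1,000/well) rested 5 h, then received compounds for 48 h; metabolically active cells were measured by CellTiter-Glo luminescence. Final concentrations spanned up to 46 µM (MIPE, 11-point) or 0.59 nM-46 µM (NPC, 8-point) in primary screens, 11-point in follow-ups.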
# [2] = qHTS of pediatric cancer cell lines to identify multiple opportunities for drug repurposing: Primary screen for RD cells (AID 1347104); note: nearly all actives have a fitted effect of over 55% in size; note: potency is the fitted concentration of half-maximal effect
# In short: (§1)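 Cells seeded at 500-1,000 cells/well in growth media, rested 5 hours at 37 degrees C, 5% CO2, then dosed; MIPE compounds at 11-point (from 0.78 nM) and NPC at 8-point (from 0.59 nM) final concentrations. Viability by CellTiter-Glo luminescence after 48 hours.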
# [3] = qHTS of pediatric cancer cell lines to identify multiple opportunities for drug repurposing: Primary screen for MG 63 (6-TG R) cells (AID 1347105); note: nearly all actives have a fitted effect of over 50% in size; note: potency is the fitted concentration of half-maximal effect
# In short: as §1
# [4] = qHTS of pediatric cancer cell lines to identify multiple opportunities for drug repurposing: Primary screen for control Hh wild type fibroblast cells (AID 1347106);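 note: series mostly up to about 46 µM; a drop in luminescence marks cytotoxicity and a rise apparent proliferation; nearly all actives have a fitted effect of over 55% in size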
# In short: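 Cells (500-1,000/well) in growth media were settled 5 h at 37 degrees C, then given compounds for 48 h. Viability was read as CellTiter-Glo luminescence. Primary runs used MIPE at 11 points (0.78 nM-46 µM) and NPC at 8 points (0.59 nM-46 µM); follow-ups used 11 points.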
# [5] = qHTS of pediatric cancer cell lines to identify multiple opportunities for drug repurposing: Confirmatory screen for A673 cells (AID 1347110); note: nearly all actives have a fitted effect of over 65% in size; note: potency is the fitted concentration of half-maximal effect
# In short: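 Forty-eight-hour viability assay. Follow-up compounds ran at 11-point dilutions; positive control bortezomib at 2.3 uM final, neutral control DMSO.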
# [6] = qHTS of pediatric cancer cell lines to identify multiple opportunities for drug repurposing: Confirmatory screen for SK-N-MC cells (AID 1347111);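 note: potency is the fitted concentration of half-maximal effect; cells exposed to compound for 48 h before the readout; nearly all actives have a fitted effect of over 70% in size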
# In short: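 SK-N-MC cells at 500-1,000 cells/well in growth media were pre-incubated 5 h, then exposed to compounds at 11-point dilutions for 48 h at 37 degrees C, 5% CO2. Viability was read as CellTiter-Glo luminescence.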
# [7] = qHTS of pediatric cancer cell lines to identify multiple opportunities for drug repurposing: Confirmatory screen for NB-EBc1 cells (AID 1347115); note: nearly all actives have a fitted effect of over 45% in size; note: potency is the fitted concentration of half-maximal effect
# In short: (§2)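 Viability after 48 h compound treatment at 37C, 500-1,000 cells/well, read as ATP luminescence with CellTiter-Glo. Primary screens used 11-point (MIPE, 0.78 nM-46 µM) or 8-point (NPC, 0.59 nM-46 µM) final concentrations; follow-up screens used 11-point dilutions.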
# [8] = qHTS of pediatric cancer cell lines to identify multiple opportunities for drug repurposing: Confirmatory screen for MG 63 (6-TG R) cells (AID 1347119); note: nearly all actives have a fitted effect of over 55% in size; note: potency is the fitted concentration of half-maximal effect
# In short: as §2
# [9] = qHTS of pediatric cancer cell lines to identify multiple opportunities for drug repurposing: Primary screen for Rh18 cells (AID 1347102); note: nearly all actives have a fitted effect of over 65% in size; note: potency is the fitted concentration of half-maximal effect
# In short: as §2
# [10] = qHTS of pediatric cancer cell lines to identify multiple opportunities for drug repurposing: Primary screen for Rh30 cells (AID 1347107); note: series mostly up to about 46 µM; nearly all actives have a fitted effect of over 75% in size
# In short: as §2
# [11] = qHTS of pediatric cancer cell lines to identify multiple opportunities for drug repurposing: Primary screen for Rh41 cells (AID 1347108); note: nearly all actives have a fitted effect of over 70% in size; note: potency is the fitted concentration of half-maximal effect
# In short: as §1
# [12] = qHTS of pediatric cancer cell lines to identify multiple opportunities for drug repurposing: Confirmatory screen for NB1643 cells (AID 1347109); note: nearly all actives have a fitted effect of over 45% in size; note: potency is the fitted concentration of half-maximal effect
# In short: as §2
# [13] = qHTS of pediatric cancer cell lines to identify multiple opportunities for drug repurposing: Confirmatory screen for LAN-5 cells (AID 1347113); note: nearly all actives have a fitted effect of over 65% in size; note: potency is the fitted concentration of half-maximal effect
# In short: as §2
# [14] = qHTS of pediatric cancer cell lines to identify multiple opportunities for drug repurposing: Confirmatory screen for DAOY cells (AID 1347114); note: potency is the fitted concentration of half-maximal effect; nearly all actives have a fitted effect of over 65% in size
# In short: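 Viability measured as metabolically active cells via CellTiter-Glo luminescence following 48 hours of compound exposure, 11-point dilutions in confirmatory testing. 500-1,000 cells/well plated 5 hours before dosing; controls were DMSO and 2.3 µM bortezomib.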
# [15] = qHTS of pediatric cancer cell lines to identify multiple opportunities for drug repurposing: Confirmatory screen for BT-37 cells (AID 1347117); note: potency is the fitted concentration of half-maximal effect; nearly all actives have a fitted effect of over 55% in size
# In short: as §2
# [16] = qHTS of pediatric cancer cell lines to identify multiple opportunities for drug repurposing: Confirmatory screen for TC32 cells (AID 1347118)
# In short: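 Luminescent ATP read-out (CellTiter-Glo) of metabolically active TC32 cells after 48 h exposure. Concentration-response curves came from 11-point (MIPE, 0.78 nM–46 µM) or 8-point (NPC, 0.59 nM–46 µM) primary titrations; follow-up used 11 points.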
# [17] = qHTS of pediatric cancer cell lines to identify multiple opportunities for drug repurposing: Confirmatory screen for control Hh wild type fibroblast cells (AID 1347121); note: nearly all actives have a fitted effect of over 70% in size
# In short: as §2
compound,measurement,setting,value
CCCC1OC2C[C@@H]3[C@H]4CCC5=CC(=O)C=C[C@]5(C)[C@H]4C(O)C[C@]3(C)[C@]2(C(=O)CO)O1 (stereo partly specified),Potency,[1],inactive
same,Potency,[2],inactive
same,Potency,[3],inactive
same,Potency,[4],inactive
same,Potency,[5],inactive
same,Potency,[6],26.1 µM (active)
same,Potency,[7],inactive
same,Potency,[8],inactive
C[C@]12CC[C@@H]3c4ccc(O)cc4CC[C@H]3[C@H]1[C@@H](O)[C@@H](O)[C@H]2O,Potency,[9],inactive
same,Potency,[10],inactive
CC1(C)C(N(O)C(=O)Nc2ccc(Cl)cc2)N(c2ccc(Cl)cc2)C(=O)N1CC(=O)NN=CC=Cc1ccc([N+](=O)[O-])o1 (stereo unspecified),Potency,[9],20.9 µM (active)
same,Potency,[2],29.6 µM (active)
same,Potency,[11],14.8 µM (active)
Cc1cc(OCCCS(C)(=O)=O)cc(C)c1-c1cccc(COc2ccc3c(c2)OC[C@H]3CC(=O)O)c1,Potency,[9],inactive
same,Potency,[3],inactive
same,Potency,[4],inactive
C=CC(=O)Nc1cccc(Sc2nc(Nc3ccc(N4CCN(C)CC4)cc3)ncc2Cl)c1,Potency,[1],27.3 µM (active)
same,Potency,[4],inactive
same,Potency,[12],8.27 µM (active)
same,Potency,[5],4.14 µM (active)
same,Potency,[6],1.04 µM (active)
same,Potency,[13],9.27 µM (active)
same,Potency,[14],23.3 µM (active)
same,Potency,[7],18.5 µM (active)
same,Potency,[15],13.1 µM (active)
same,Potency,[16],0.737 µM (active)
same,Potency,[8],18.5 µM (active)
O=C(CCCN1CCN(c2ccc(F)cc2)CC1)NC1c2ccccc2CSc2ccccc21 (stereo unspecified),Potency,[1],8.63 µM (active)
same,Potency,[4],inactive
COc1ccc2nc3cc(Cl)ccc3c(Nc3cc(CN4CCCC4)c(O)c(CN4CCCC4)c3)c2n1,Potency,[9],inactive
same,Potency,[3],inactive
same,Potency,[4],inactive
same,Potency,[10],inactive
same,Potency,[11],inactive
c1ccc(CNc2nc(N3CCOc4ccccc43)nc3c2CCCC3)cc1,Potency,[9],inactive
same,Potency,[3],inactive
same,Potency,[4],inactive
same,Potency,[10],inactive
C[C@@H](NC(=O)c1ncnc(N)c1Cl)c1ncc(C(=O)Nc2cc(C(F)(F)F)c(Cl)cn2)s1,Potency,[9],inactive
same,Potency,[3],inactive
N#CC1(c2cccc(C(=O)Nc3cc(Oc4ccc5nc(NC(=O)C6CC6)sc5n4)ccc3F)c2Cl)CC1,Potency,[1],19.3 µM (active)
same,Potency,[4],inactive
COc1cc2c(cc1Cc1cccc(Cl)c1F)c(=O)c(C(=O)O)cn2[C@H](CO)C(C)C,Potency,[1],27.3 µM (active)
same,Potency,[4],inactive
same,Potency,[6],14.7 µM (active)
same,Potency,[16],13.1 µM (active)
CCCCc1ccc(NS(=O)(=O)c2ccc(C)c(C(=O)N3CCN(c4cccc(C)c4C)CC3)c2)cc1,Potency,[2],33.2 µM (active)
same,Potency,[4],inactive
CCOC(=O)c1c(CSc2ccccc2)n(C)c2cc(Br)c(O)c(CN(C)C)c12,Potency,[1],27.3 µM (active)
same,Potency,[3],inactive
same,Potency,[4],inactive
CC=C(C(=CC)c1ccc(O)cc1)c1ccc(O)cc1,Potency,[1],27.3 µM (active)
same,Potency,[3],18.7 µM (active)
same,Potency,[4],inactive
same,Potency,[10],inactive
O=C(CC12CC3CC(CC(C3)C1)C2)Nc1cccc2nc(NCCNCCO)ccc12,Potency,[1],27.3 µM (active)
same,Potency,[2],33.2 µM (active)
same,Potency,[3],14.8 µM (active)
same,Potency,[11],inactive
same,Potency,[12],inactive
same,Potency,[6],23.3 µM (active)
same,Potency,[13],inactive
same,Potency,[7],inactive
same,Potency,[16],18.5 µM (active)
same,Potency,[8],inactive
same,Potency,[17],inactive
